Source: PubChem BioAssay (NCI)
The panel holds about 83,000 compounds, 20% with a hit somewhere; the sample as a whole holds those more often.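 Cell lines were cultured in 96-well plates, exposed to a single compound concentration, and assessed for percent growth 48 hours later.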 Calls of active or inactive are those of the source. Rule for the calls: active = growth percent below 10; inactive = the rest.

Columns and labels:
Test in all cases: NCI-60 one-dose screen, 48 h (100 = growth as untreated, 0 = no growth, -100 = all killed)
Details in all cases: 10 µM unless noted
[1] = tested on: DU-145 prostate
[2] = tested on: K-562 leukemia
[3] = tested on: MALME-3M melanoma
[4] = tested on: MDA-MB-231 breast
[5] = tested on: RXF 393 renal
[6] = tested on: SF-268 CNS
[7] = tested on: SF-295 CNS
[8] = tested on: SF-539 CNS
[9] = tested on: UACC-257 melanoma
[10] = tested on: M14 melanoma
[11] = tested on: HCT-15 colon
[12] = tested on: HT29 colon
[13] = tested on: SNB-75 CNS
[14] = tested on: SNB-19 CNS
[15] = tested on: U251 CNS
[16] = tested on: PC-3 prostate
[17] = tested on: SK-MEL-5 melanoma
[18] = tested on: UACC-62 melanoma
[19] = tested on: LOX IMVI melanoma
[20] = tested on: SK-MEL-28 melanoma

Measured: growth

COc1ccc(S(=O)(=O)Oc2ccc(-c3sc4cc(OS(=O)(=O)c5ccc(OC)cc5)ccc4c3C(=O)c3ccc(OCCN4CCCCC4)cc3)cc2)cc1
inactive: [1] 107% | [2] 103% | [3] 92.3% | [4] 108% | [5] 110% | [6] 102% | [7] 93.2% | [8] 95.2% | [9] 93% | [10] 105% | [11] 101% | [12] 92% | [13] 70.9% | [14] 103% | [15] 99.7% | [16] 106% | [17] 101% | [18] 101% | [19] 101% | [20] 103%

Oc1c(Cl)cc(Cl)c2ccc(CN3CCNCC3)nc12
inactive: [1] 50.8% | [2] 19% | [3] 67.9% | [4] 59.3% | [5] 60.3% | [6] 39.9% | [7] 39.4% | [8] 58.3% | [9] 70.9% | [10] 47.7% | [11] 19.5% | [12] 105% | [13] 45.9% | [14] 41.9% | [15] 26.8% | [16] 40.3% | [17] 42.8% | [18] 33.3% | [19] 45.3% | [20] 62.3%

Cc1ccc(C23CCC(=O)N2CCc2cncn23)cc1 (configuration not stated)
inactive: [1] 105% | [2] 112% | [3] 109% | [4] 113% | [5] 87% | [6] 114% | [7] 102% | [8] 101% | [9] 100% | [10] 101% | [11] 98.9% | [12] 98.3% | [13] 111% | [14] 97.7% | [15] 97.2% | [16] 95% | [17] 98.8% | [18] 95.8% | [19] 105% | [20] 106%

O=C(Nc1ncc(Cc2ccccc2)s1)c1cc(-c2ccccc2)nc2ccccc12
inactive: [1] 110% | [2] 103% | [3] 98% | [4] 104% | [5] 90.5% | [6] 103% | [7] 107% | [8] 101% | [9] 92.9% | [10] 93.3% | [11] 94.7% | [12] 104% | [13] 92.6% | [14] 98.1% | [15] 98.2% | [16] 94.8% | [17] 98.8% | [18] 89.8% | [19] 86.7% | [20] 105%

O=C1/C(=C/c2cccc([N+](=O)[O-])c2)COc2ccc(O)c(O)c21
inactive: [7] 58.6% | [17] 16.7%
active: [1] 2.4% | [2] 6.45% | [3] -53.3% | [4] -76.9% | [5] -81.3% | [6] -4.32% | [8] -89.1% | [9] 3.37% | [10] -63.9% | [11] -3.34% | [12] -12% | [13] 7.32% | [14] -47.3% | [15] -89% | [16] -38.9% | [18] -83.3% | [19] -93.6% | [20] -48.3%

CC1(C)CC(=O)C2=C(C1)OC(C(=O)c1ccccc1)C2c1cccc(Oc2ccccc2)c1 (configuration not stated)
inactive: [1] 68.1% | [2] 31.7% | [3] 59.5% | [4] 50.4% | [5] 42.8% | [6] 44.6% | [7] 32.6% | [8] 63.9% | [9] 45.5% | [10] 36.8% | [11] 45.6% | [12] 43.1% | [13] 40.7% | [14] 60.8% | [15] 40.8% | [16] 24% | [17] 36.3% | [18] 35.9% | [20] 74.4%

Brc1ccc(-c2nn(-c3ccccc3)cc2-c2nn[nH]n2)s1
inactive: [1] 108% | [2] 87.2% | [3] 103% | [4] 87.3% | [5] 100% | [6] 92.8% | [7] 82.6% | [8] 91.4% | [9] 98% | [10] 96.9% | [11] 96.2% | [12] 117% | [13] 92.7% | [14] 87.3% | [15] 87.8% | [16] 93.7% | [17] 90% | [18] 85.1% | [20] 96.2%

CC(C)C(=O)Nc1ncc(C(=O)NCCN(Cc2ccccc2)C(=O)c2ccc(S(=O)(=O)Nc3ccccc3)cc2)s1
inactive: [1] 109% | [2] 98.4% | [3] 111% | [4] 96.5% | [5] 95% | [6] 89.5% | [7] 100% | [8] 89.3% | [9] 105% | [10] 101% | [11] 96.6% | [12] 104% | [13] 78.3% | [14] 97.1% | [15] 97.4% | [16] 94.3% | [17] 90.8% | [18] 89.6% | [20] 98.4%
